Experimental data: article PMC5540273 (PLoS ONE, 2017)
“And” between values parts separate entries of the source, which are not always exact repeats. Identical values can stand only once. Like-named read-outs stand apart in the source and are kept apart here.

Columns and labels:
MAP4K4 = details: concentration: 1 μM, replicates: in singlicate; n = 1
MAP4K5 = details: concentration: 1 μM, replicates: in singlicate; n = 1
MAPKAPK2 = details: n = 1
MAPKAPK5 = details: concentration: 1 μM, replicates: in singlicate; n = 1
MARK1 = details: n = 1
MARK2 = details: concentration: 1 μM, replicates: in singlicate; n = 1
MARK3 = details: concentration: 1 μM, replicates: in singlicate; n = 1
MARK4 = details: n = 1
MAST1 = details: concentration: 1 μM, replicates: in singlicate; n = 1
MEK1 = system: T1, MEK1; details: concentration: 1 μM, replicates: in singlicate; n = 1
T1 construct: gene MAP2K1

[1] = concentration: 1 μM, replicates: in singlicate
[2] = concentration: 1 μM,replicates: in singlicate, 1 µM
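Further: KINOMEscan kinase panel screen.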

| SMILES | %Inh (MAP4K4) | %Inh (MAP4K5) | %Inh (MAPKAPK2; [1]) | %Inh (MAPKAPK5) | %Inh (MARK1; [1]) | %Inh (MARK2) | %Inh (MARK3) | %Inh (MARK4; [1]) | %Inh (MAST1) | %Inh (MEK1) | %Inh (MAPKAPK2; [2]) | %Inh (MARK1; [2]) | %Inh (MARK4; [2]) |
| --- | --- | --- | --- | --- | --- | --- | --- | --- | --- | --- | --- | --- | --- |
| Cn1ccc2ncnc(Oc3cccc(C(=O)Nc4ccccc4)c3)c21 | 8% | 0% | 0% | 12% | 13% | 0% | 0% | 6% | 35% | 1% |  |  |  |
| COc1cccc(NC(=O)NC2CCN(c3ccnc(Nc4ccc(F)cc4)n3)C2)c1 (stereo not drawn) [GSK1379721] | 83% | 96.7% | 0% | 0% | 0% | 0% | 9% | 0% | 17% | 31% |  |  |  |
| COc1ccc2nc(-c3cccc(C)n3)nc(Nc3ccncc3)c2c1 [GSK204919] | 0% | 0% | 17% | 0% | 0% | 0% | 0% | 0% | 0% | 0% |  |  |  |
| Cc1cc(-c2ccc3c(c2)CC[C@@H](N[C@@H](C)c2ccccc2)C3)cnc1N.Cl [GW412617] | 17% | 41% | 13% | 0% | 4% | 10% | 32% | 14% | 0% | 0% |  |  |  |
| CSc1nn2c(=O)cc(N3CCOCC3)nc2n1Cc1cccc(C(F)(F)F)c1C [GSK2363608] | 0% | 0% |  | 0% |  | 0% | 0% |  | 0% | 0% | 2% and 27% | 9% and 0% | 15% and 0% |
| Cc1csc(-c2nc(Nc3ccncc3)c3ccccc3n2)n1 [GW869640] | 14% | 0% | 0% | 3% | 25% | 13% | 0% | 38% | 60% | 13% |  |  |  |
| Cn1ccc2ncnc(Oc3ccc(NC(=O)Nc4ccccc4)cc3)c21 | 0% | 0% | 0% | 0% | 11% | 0% | 50% | 10% | 18% | 0% |  |  |  |
| Cc1cccc(-c2nc(Nc3cccc(C(N)=O)c3)c3ccccc3n2)n1 [GW876019] | 0% | 0% | 0% | 0% | 0% | 0% | 45% | 0% | 11% | 97.2% |  |  |  |
| COc1ccccc1CNC(=O)c1cc(C(=O)c2ccccc2C)c[nH]1 [GSK364507] | 6% | 0% | 26% | 0% | 89% | 0% | 0% | 50% | 0% | 0% |  |  |  |
| COc1ccc(CNC(=O)NC2CCN(c3ccnc(Nc4cc(OC)c(OC)c(OC)c4)n3)C2)cc1 (stereo not drawn) [GSK1379748] | 0% | 0% | 0% | 0% | 0% | 0% | 0% | 0% | 13% | 0% |  |  |  |
| Cl.Oc1ccc(-c2nc(-c3ccccc3)[nH]c2-c2ccncc2)cc1 [SB-428218] | 0% | 0% | 13% | 0% | 0% | 0% | 0% | 0% | 0% | 0% |  |  |  |
| Cl.NC(=O)c1cccc(Nc2nccc(Nc3ccc(Oc4cccc(Cl)c4)c(Cl)c3)n2)c1 [GW659008] | 18% | 33% | 8% | 0% | 13% | 0% | 0% | 24% | 5% | 0% |  |  |  |
| CC(C)(C)c1ccc(C(=O)Nc2cn3cc(-c4cccnc4)ccc3n2)cc1 | 15% | 0% | 0% | 0% | 36% | 27% | 0% | 38% | 0% | 3% |  |  |  |
| O=C(Nc1n[nH]c2nc(-c3nccs3)c(Br)cc12)C1CC1 [SB-742251] | 4% | 1% | 0% | 0% | 0% | 0% | 0% | 0% | 20% | 0% |  |  |  |
| COc1ccccc1-c1ccc2c(NC(=O)C3CC3)n[nH]c2n1 [SB-711239] | 25% | 26% | 27% | 2% | 0% | 0% | 0% | 0% | 26% | 0% |  |  |  |
| CC1=C(C(=O)Nc2cc3cn[nH]c3cc2F)C(c2ccc(C(F)(F)F)cc2)CC(=O)N1 (stereo not drawn) [GSK429286] | 59% | 75% | 21% | 0% | 0% | 0% | 0% | 0% | 0% | 0% |  |  |  |
| COc1ccc(Nc2nccc(NCCNC(=O)Nc3ccccc3F)n2)cc1 [GSK1379901] | 0% | 0% | 25% | 0% | 0% | 0% | 0% | 11% | 0% | 0% |  |  |  |
| CCCc1ccc(S(=O)(=O)NC2CCN(c3ccnc(Nc4ccc(F)cc4)n3)C2)cc1 (stereo not drawn) [GSK1379715] | 0% | 0% | 15% | 0% | 0% | 0% | 0% | 0% | 48% | 0% |  |  |  |
